Calls of active or inactive are those of the source.
Columns and labels:
[1] = tested on: PRMT1 (protein arginine N-methyltransferase 1); experiment: small molecules binding arginine methyltransferase PRMT1 – biochemical, small-molecule microarray, 635 nm fluorescence, primary screen (AID 1088); conditions: higher = more signal;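 note: binding of Prmt1 protein to compounds spotted on small-molecule microarray slides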
[2] = growth effects on S. cerevisiae YJM789 – YJM789 clinical isolate, OD600, 24 h, basal, primary screen (AID 1089); conditions: higher = more signal, called active from +8 up or from −8 down;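 note: growth of clinical yeast isolate S. cerevisiae YJM 789 seeded 1000 cells per well; test concentration not given here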
[3] = S. pombe growth modifiers, basal conditions – strain 972, OD600, 24 h, no modulator, primary screen (AID 1090);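 note: basal condition with compound alone and no growth modifier present; test concentration not given here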; conditions: S. pombe 972 growth, higher = more signal, called active from +8 up or from −8 down
[4] = budding yeast growth modifiers under rapamycin – strain BY4716, OD600, 96 h, primary screen (AID 1091); note: test concentration not given here; conditions: S. cerevisiae BY4716 + rapamycin, higher = more signal, called active from +8 up or from −8 down
[5] = molecular target: Torsin-1A-interacting protein 2 (Homo sapiens) (UniProt Q8NFQ8); experiment: small molecules binding lysate-expressed LULL1 – cell lysate, human LULL1 lysate, 635/667 nm fluorescence, primary screen (AID 1092); conditions: small-molecule microarray, hLULL1 lysate binding, 635 nm fluorescence; higher = more signal;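 note: probe is lysate of COS7 cells overexpressing human LULL1; score merges per-feature 667 nm fluorescence with signal-to-noise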
[6] = optical density change of DRC41 E. coli – strain DRC41, OD650, 24 h, E. coli filamentation project, primary screen (AID 1093);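 note: MC1000 strain lacking acrAB efflux and sulA so SOS filamentation is blocked; test concentration not given here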; conditions: E. coli DRC41 growth, higher = more signal, called active from +8 up or from −8 down
[7] = probe aLefty2 binding to arrayed compounds – biochemical, biotinylated probe, 635/667 nm fluorescence, primary screen (AID 1094); conditions: small-molecule microarray, higher = more signal;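 note: score merges spot fluorescence near 667 nm with spot signal-to-noise ratio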
[8] = tested on: Noggin (protein binding on small-molecule microarray); experiment: small molecules binding Noggin protein – biochemical, 635/667 nm fluorescence, primary screen (AID 1095); conditions: 635 nm fluorescence, higher = more signal;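 note: score merges 667 nm feature fluorescence with signal to noise over triplicate slides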
[9] = molecular target: Neurogenic locus notch homolog protein 3 (Homo sapiens) (UniProt Q9UM47); experiment: small molecules binding NOTCH3 protein – biochemical, 635/667 nm fluorescence, primary screen (AID 1096); conditions: small-molecule microarray, 635 nm fluorescence, higher = more signal
[10] = probe aEGFR binding to arrayed compounds – biochemical, biotinylated probe, 635/667 nm fluorescence, primary screen (AID 1097); conditions: small-molecule microarray, higher = more signal;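 note: probe is a biotinylated anti-EGFR antibody binding compounds printed on slides; score combines fluorescence near 667 nm and signal to noise of each spot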

Torsin-1A-interacting protein 2 (Homo sapiens), sequence (Q8NFQ8 whole entry, looked up): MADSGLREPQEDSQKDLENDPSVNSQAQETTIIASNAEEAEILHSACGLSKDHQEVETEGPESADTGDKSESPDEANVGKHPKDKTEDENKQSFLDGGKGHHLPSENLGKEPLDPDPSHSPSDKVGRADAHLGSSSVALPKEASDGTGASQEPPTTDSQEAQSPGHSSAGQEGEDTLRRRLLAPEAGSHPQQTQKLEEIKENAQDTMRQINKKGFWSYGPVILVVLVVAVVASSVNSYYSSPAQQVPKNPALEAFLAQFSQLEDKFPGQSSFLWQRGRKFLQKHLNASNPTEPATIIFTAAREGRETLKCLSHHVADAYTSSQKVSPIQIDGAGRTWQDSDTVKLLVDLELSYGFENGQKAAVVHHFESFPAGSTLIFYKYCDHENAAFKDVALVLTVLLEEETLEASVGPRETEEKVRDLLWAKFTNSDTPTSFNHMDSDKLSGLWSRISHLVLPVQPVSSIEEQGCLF
Neurogenic locus notch homolog protein 3 (Homo sapiens), sequence (Q9UM47 whole entry, looked up): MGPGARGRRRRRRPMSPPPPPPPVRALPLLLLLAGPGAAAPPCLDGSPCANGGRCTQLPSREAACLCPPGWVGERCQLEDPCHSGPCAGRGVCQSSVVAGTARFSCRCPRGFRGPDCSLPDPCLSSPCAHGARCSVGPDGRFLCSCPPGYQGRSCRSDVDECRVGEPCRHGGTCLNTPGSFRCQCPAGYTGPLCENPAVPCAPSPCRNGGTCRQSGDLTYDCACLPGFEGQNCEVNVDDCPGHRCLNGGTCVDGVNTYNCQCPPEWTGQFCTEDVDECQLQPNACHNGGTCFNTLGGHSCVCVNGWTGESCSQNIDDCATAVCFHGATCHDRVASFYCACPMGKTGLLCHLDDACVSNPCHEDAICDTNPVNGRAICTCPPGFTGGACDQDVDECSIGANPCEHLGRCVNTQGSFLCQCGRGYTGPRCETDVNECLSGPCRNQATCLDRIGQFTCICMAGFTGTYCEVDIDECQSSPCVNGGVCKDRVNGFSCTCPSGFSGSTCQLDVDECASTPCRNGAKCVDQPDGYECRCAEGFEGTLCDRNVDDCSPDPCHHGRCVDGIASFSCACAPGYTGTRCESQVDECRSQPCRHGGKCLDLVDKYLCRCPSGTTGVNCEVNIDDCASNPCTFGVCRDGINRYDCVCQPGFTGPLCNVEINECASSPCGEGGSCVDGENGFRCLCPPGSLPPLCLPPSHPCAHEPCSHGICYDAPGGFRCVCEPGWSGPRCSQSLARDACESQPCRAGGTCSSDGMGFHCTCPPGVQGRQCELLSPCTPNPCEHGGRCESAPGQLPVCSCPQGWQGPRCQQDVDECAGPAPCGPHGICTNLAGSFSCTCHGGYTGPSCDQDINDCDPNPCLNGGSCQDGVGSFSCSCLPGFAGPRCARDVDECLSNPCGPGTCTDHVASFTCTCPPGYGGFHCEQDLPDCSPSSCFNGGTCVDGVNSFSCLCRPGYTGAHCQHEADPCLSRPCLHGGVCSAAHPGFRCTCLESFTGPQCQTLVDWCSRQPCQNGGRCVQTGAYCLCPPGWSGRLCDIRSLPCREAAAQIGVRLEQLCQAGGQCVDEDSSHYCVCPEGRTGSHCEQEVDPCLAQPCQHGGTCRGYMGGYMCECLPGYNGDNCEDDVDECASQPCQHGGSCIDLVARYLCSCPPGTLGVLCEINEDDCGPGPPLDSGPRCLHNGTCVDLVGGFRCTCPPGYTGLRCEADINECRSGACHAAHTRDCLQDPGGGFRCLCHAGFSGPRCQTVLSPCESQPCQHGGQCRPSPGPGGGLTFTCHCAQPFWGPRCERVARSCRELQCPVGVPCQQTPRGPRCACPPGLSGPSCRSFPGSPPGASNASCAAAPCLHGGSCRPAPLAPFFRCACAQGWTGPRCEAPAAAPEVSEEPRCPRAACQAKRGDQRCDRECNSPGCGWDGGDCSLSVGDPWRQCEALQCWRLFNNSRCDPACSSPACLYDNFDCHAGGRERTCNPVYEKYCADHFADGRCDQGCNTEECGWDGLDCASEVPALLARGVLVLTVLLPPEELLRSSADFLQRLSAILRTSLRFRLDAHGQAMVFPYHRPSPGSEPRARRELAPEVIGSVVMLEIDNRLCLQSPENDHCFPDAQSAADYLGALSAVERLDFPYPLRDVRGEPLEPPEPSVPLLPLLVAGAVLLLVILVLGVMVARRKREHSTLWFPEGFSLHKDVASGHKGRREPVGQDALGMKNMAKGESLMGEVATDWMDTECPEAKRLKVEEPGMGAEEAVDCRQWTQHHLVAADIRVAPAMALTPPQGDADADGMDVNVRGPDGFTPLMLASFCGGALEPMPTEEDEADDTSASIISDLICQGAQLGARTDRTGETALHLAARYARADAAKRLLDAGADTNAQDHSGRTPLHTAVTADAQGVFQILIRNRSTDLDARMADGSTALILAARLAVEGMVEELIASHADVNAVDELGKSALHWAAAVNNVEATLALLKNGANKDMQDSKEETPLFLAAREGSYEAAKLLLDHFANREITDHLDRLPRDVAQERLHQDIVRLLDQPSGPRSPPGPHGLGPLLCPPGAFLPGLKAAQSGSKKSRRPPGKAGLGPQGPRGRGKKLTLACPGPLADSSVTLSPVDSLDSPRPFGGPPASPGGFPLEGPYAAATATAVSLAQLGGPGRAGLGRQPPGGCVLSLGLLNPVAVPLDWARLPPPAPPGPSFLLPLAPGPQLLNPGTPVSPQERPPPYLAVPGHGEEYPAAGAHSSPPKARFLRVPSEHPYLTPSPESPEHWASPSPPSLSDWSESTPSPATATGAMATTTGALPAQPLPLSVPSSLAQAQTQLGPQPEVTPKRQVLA

| SMILES | composite z-score [1] | z-score [2] | z-score [3] | z-score [4] | composite z-score [5] | z-score [6] | composite z-score [7] | composite z-score [8] | composite z-score [9] | composite z-score [10] |
| --- | --- | --- | --- | --- | --- | --- | --- | --- | --- | --- |
| CCCCCN1CC=CC23O[C@@H]4C=CCOC(=O)[C@@H]4[C@H]2C(=O)N(C(CO)C(C)C)[C@@H]3C1=O (stereo not given in full) | -0.266 | 0.403 (inactive) | 0.195 (inactive) | 0.972 (inactive) | -1.52 | 0.869 (inactive) | -0.166 | -0.433 | 0.247 | -0.234 |
| CCOC(=O)[C@H](Cc1ccccc1)NC(=O)CCC1CC(OC(=O)NCCc2ccc(F)cc2)CC2(CCCC(COC(=O)NCC(c3ccccc3)c3ccccc3)O2)O1 (stereo not given in full) | 1.57 | 0.378 (inactive) | 0.745 (inactive) | -0.436 (inactive) | 2.18 | 0.0565 (inactive) | -0.199 | 0.538 | 1.14 | -0.139 |
| CC(C)=NOCc1ccc(-c2cc(-c3ccccc3)no2)cc1 | -1.06 | 0.237 (inactive) | 0.256 (inactive) | 0.213 (inactive) | 0.108 | 0.383 (inactive) | -0.252 | 0.429 | 0.152 | -0.163 |
| C=CC[C@]1(C(=O)NCc2ccccc2)N=C(c2ccc(OCCCO)cc2)O[C@H]1c1ccccc1 | 1.55 | 0.159 (inactive) | -0.46 (inactive) | 6.37 (inactive) | 3.28 | 0.568 (inactive) | -0.0238 | 0.119 | 0.778 | -0.137 |
| O=C1CCCC2OC12C(O)CCc1ccccc1 (stereo not given) | -0.071 | 0.238 (inactive) | 0.211 (inactive) | 0.164 (inactive) | -0.0258 | 0.454 (inactive) | -0.215 | 0.373 | 0.0248 | 0.395 |
| CC(CCC(=O)OC[C@H]1O[C@H](C#Cc2ccccc2)C=C[C@@H]1Oc1ccc(C)cc1)=NOC[C@@H](O)COCc1ccco1 | -0.25 | 0.594 (inactive) | 0.134 (inactive) | 0.108 (inactive) | -0.486 | 0.147 (inactive) | -0.356 | -3.08 | -1.76 | -0.428 |
| CC(C)(C)OC(=O)CC[C@]1(C(N)=O)COC(c2ccc(OCCCO)cc2)=N1 | 1.09 | 0.0433 (inactive) | -0.391 (inactive) | 0.0262 (inactive) | 3.09 | 0.308 (inactive) | 0.65 | 0.115 | 0.849 | 0.34 |
| NC(=O)NCC#Cc1ccc2c(c1)[C@]1(C(=O)N2)[C@H](c2ccc(O)cc2)N2[C@H](c3ccccc3)[C@H](c3ccccc3)OC(=O)[C@H]2[C@@H]1C(=O)N1CCCCCCC1 | 1.53 | 1 (inactive) | -0.447 (inactive) | 1.24 (inactive) | 1.55 | 0.951 (inactive) | 1.24 | 1.55 | 1.01 | 0.511 |
| CCN1C(=O)[C@H]2[C@H]3[C@H](O)C=CC(=O)[C@@H]3CC[C@H]2C1=O | -0.777 | 0.0131 (inactive) | -0.373 (inactive) | -0.624 (inactive) | 0.0819 | 0.255 (inactive) | -0.0961 | 0.701 | 0.705 | -0.094 |
| CCN1C(=O)[C@H]2[C@H]3[C@H](O)[C@H](O)CC(=NOC(C)CN4CCCCc5nc(C)c(C)cc54)[C@@H]3CC[C@H]2C1=O (stereo not given in full) | 0.708 | 0.12 (inactive) | 0.634 (inactive) | 0.403 (inactive) | -0.414 | 1.03 (inactive) | -0.0977 | 0.732 | 0.398 | 0.126 |
| CCOC(=O)CCN1C(=O)[C@H]2[C@H]3[C@H](O)[C@H](O)CC(=O)[C@H]3CC[C@H]2C1=O | 0.0774 | 0.184 (inactive) | -0.373 (inactive) | 0.341 (inactive) | 0.35 | 0.355 (inactive) | -0.225 | 0.387 | 0.295 | -0.0381 |
| COc1ccc(O[C@@H]2[C@H](O)CO[C@H]2C=CC#Cc2ccccc2)cc1 | 0.101 | 0.937 (inactive) | -0.777 (inactive) | 0.958 (inactive) | 0.0101 | 0.338 (inactive) | -0.197 | 0.347 | -0.413 | -0.228 |
| COc1ccc(O[C@H]2C=C[C@@H](c3ccccc3)O[C@@H]2COC(=O)CCC(C)=NOC[C@@H](C)[C@H](OCc2ccccc2)C(C)C)cc1 | -0.548 | 0.122 (inactive) | 0.329 (inactive) | -1.18 (inactive) | -0.694 | 0.17 (inactive) | -0.261 | -0.37 | -1.03 | -0.219 |
| O=C(CS)NCCCCCNC(=O)[C@@H]1C[C@@H]2C(=O)N[C@@H](Cc3ccccc3)C(=O)N2[C@@H]1c1ccc(O)cc1 | 1.47 | 0.176 (inactive) | -0.321 (inactive) | 0.858 (inactive) | 3.06 | 1.28 (inactive) | -0.0687 | -0.306 | 0.373 | -0.104 |
| C=C(CCCC)C(=O)CC[C@@H](OC(C)=O)c1cccc(OCCO)c1 | 0.468 | -24.3 (active) | -20.6 (active) | -3.92 (inactive) | 0.0116 | -0.139 (inactive) | -0.193 | 1.54 | 0.165 | -0.192 |
| CCOC(=O)NN=C1C[C@@H](O)[C@@H](O)[C@@H]2[C@@H]3C(=O)N(C4CCCCC4)C(=O)[C@@H]3CC[C@@H]12 | -0.319 | -1.33 (inactive) | -0.895 (inactive) | -0.495 (inactive) | 0.156 | 0.637 (inactive) | -0.028 | 0.257 | 0.324 | -0.0329 |
| CCc1cc2c(nc1CC)CCN(CCC(C)=NOC(C)CN1CCCc3nc(C)c(C)cc31)C2 (stereo not given) | 1.37 | -2.1 (inactive) | -1.74 (inactive) | -1.28 (inactive) | 1.41 | 0.517 (inactive) | 0.696 | 1.13 | 0.986 | 0.391 |
| COC(=O)[C@@]1(Cc2ccc(F)cc2)[C@@H]2C(=CC(=O)[C@H]2CC(=O)C(=O)N(C)C)CN1C(=O)c1ccccc1 | 1.14 | 1 (inactive) | 1.84 (inactive) | 8.71 (active) | 3.5 | -0.399 (inactive) | 0.393 | 0.171 | 1.02 | 0.396 |
| CN(C)C(=O)[C@@]1(Cc2ccccc2)N=C(c2ccc(OCCCO)cc2)O[C@H]1c1ccccc1CN=[N+]=[N-] | 1.56 | -1.88 (inactive) | -0.31 (inactive) | 0.477 (inactive) | 3.17 | 0.73 (inactive) | 0.578 | 0.801 | 0.969 | 0.361 |
| CCc1cc2c(nc1CC)CCN(CCC(C)=NOC[C@@H](O)COCc1ccco1)C2 | 1.54 | -0.907 (inactive) | -0.871 (inactive) | -0.935 (inactive) | -1.51 | 0.903 (inactive) | 0.469 | 1.68 | 1.05 | 0.441 |
| COC(=O)[C@H](C)NC(=O)CCC1CC(OC(=O)NCCc2ccc(F)cc2)CC2(CCCC(COC(=O)NCC(c3ccccc3)c3ccccc3)O2)O1 (stereo not given in full) | 0.915 | 0.304 (inactive) | 0.917 (inactive) | 1.56 (inactive) | 1.88 | 0.115 (inactive) | -0.175 | 0.409 | 0.897 | -0.094 |
| O=C1[C@H]2[C@H]3[C@H](O)[C@H](O)CC(=NO[C@@H]4O[C@H](CO)[C@@H](O)[C@H](O)[C@H]4O)[C@@H]3CC[C@H]2C(=O)N1c1ccc(F)cc1F | -0.841 | -1.24 (inactive) | -0.114 (inactive) | -1.29 (inactive) | 0.245 | 0.645 (inactive) | -0.119 | 0.575 | 0.79 | -0.113 |
| CC(C)=CCCC(C)=CCON=C1C[C@@H](O)[C@@H](O)[C@@H]2[C@@H]3C(=O)N(C[C@@H]4CCCO4)C(=O)[C@@H]3CC[C@@H]12 | 1.54 | -0.224 (inactive) | 0.574 (inactive) | -0.618 (inactive) | 2.34 | 0.325 (inactive) | -0.133 | 1.3 | 1.01 | -0.0556 |
| CC(=O)C[C@H](O)[C@@H](NC(=O)OC(C)(C)C)C(C)C | -0.402 | -0.498 (inactive) | -0.644 (inactive) | 0.0836 (inactive) | -1.18 | -0.972 (inactive) | -0.214 | -0.198 | -0.0052 | -0.171 |
| COCCOC(=O)N1C(=O)[C@@]2(c3cc(C#Cc4ccc(OC)cc4)ccc31)[C@H](C(=O)N1CCN(c3ncccn3)CC1)[C@H]1C(=O)O[C@H](c3ccccc3)[C@H](c3ccccc3)N1[C@@H]2c1ccc(OCCO)cc1 | 1.55 | 2.04 (inactive) | 1.46 (inactive) | 5.06 (inactive) | 2.12 | -0.371 (inactive) | 0.192 | 0.918 | 1.11 | 0.232 |
| CCOC(=O)[C@H](Cc1ccccc1)NC(=O)CCC1CC(OC(=O)NCc2ccc3c(c2)OCO3)CC2(CCCC(COC(=O)NCc3cccc(C(F)(F)F)c3)O2)O1 (stereo not given in full) | 1.35 | -0.594 (inactive) | 0.926 (inactive) | 0.287 (inactive) | 0.735 | -1.29 (inactive) | -0.0383 | 0.606 | 1.11 | 0.0293 |
| CO[C@H]1COC(=O)[C@H](C)NC(=O)[C@@H](C)COC(=O)CC=C[C@@H]1C | 0.748 | -0.156 (inactive) | 0.473 (inactive) | -0.564 (inactive) | -0.498 | 0.2 (inactive) | -0.103 | 0.3 | 0.674 | -0.02 |
| O=C(NN=C1C[C@@H](O)[C@@H](O)[C@@H]2[C@@H]3C(=O)N(c4cccc(Oc5ccccc5)c4)C(=O)[C@@H]3CC[C@@H]12)OCc1ccccc1 | 0.633 | 0.909 (inactive) | 0.588 (inactive) | 0.281 (inactive) | 1.46 | 0.108 (inactive) | -0.0345 | 0.635 | 0.0096 | -0.124 |
| CO[C@@H]1COC(=O)[C@H](C)NC(=O)[C@@H](C)COC(=O)CCC[C@H]1C | 1.27 | -0.11 (inactive) | 0.381 (inactive) | -1.14 (inactive) | 2.11 | -0.183 (inactive) | -0.179 | 0.209 | -0.0217 | 0.136 |

Source: PubChem BioAssay
